Measured values from PubChem BioAssay.

Target: Carbonic anhydrase 2 (Homo sapiens) (UniProt P00918)
Assay: compounds binding carbonic anhydrase 2 – biochemical, small-molecule microarray, Alexa647-labelled CAII, profiling panel (AID 1122)
Conditions: CAII-A647 binding fluorescence, higher = more signal

Row | Structure (SMILES) | composite z-score
1 | CCCCCCc1nc(-c2ccc(OC)nc2)cc2c1[Si](C(C)C)(C(C)C)O[C@H]2c1ccccc1 | -0.0224
2 | O=C(CS)NCCCCCCNC(=O)[C@@H]1C[C@@H]2C(=O)N[C@@H](Cc3ccccc3)C(=O)N2[C@@H]1c1cccc(OCCO)c1 | 0.567
3 | COC(=O)[C@@]1(Cc2ccc(OC)cc2)[C@H]2c3cc(C(=O)N(C)C)n(Cc4ccc(S(C)(=O)=O)cc4)c3C[C@H]2CN1C(=O)c1ccccc1 | 0.725
4 | O=C1C[C@@](C(=O)NC2CC2)(c2ccc([N+](=O)[O-])cc2)[C@@H](c2ccc(CO)cc2I)N1C1CCCCC1 | 0.452
5 | CN1C=C(C(=O)OCCS(C)(=O)=O)C(C(=O)OCCS(C)(=O)=O)=CC(c2ccc(CO)cc2)=CC1C1CC1 (stereo not drawn) | 0.497
6 | O=C1NC(=O)C2C1C=CC(C(O)c1cc(C(F)(F)F)cc(C(F)(F)F)c1)N2Nc1ccccn1 (stereo not drawn) | 0.673
7 | CN(C)CCCCCCNC(=O)[C@@H]1C[C@@H]2C(=O)N[C@@H](Cc3ccccc3)C(=O)N2[C@@H]1c1ccc(O)cc1 | 0.425
8 | Cc1nc2cc(Br)ccc2c(=O)o1 | 0.633
9 | O=C(NC1CC1)[C@@H]1c2ccccc2C(=O)N(Cc2ccccc2Cl)[C@H]1c1ccc(CO)cc1 | 0.633
10 | O[C@@H](Cc1ccccc1)[C@H]1C2C=CCCC=C2CN1Cc1cccc(Cl)c1 (stereo partly drawn) | 0.385
11 | COCCOC(=O)N1C(=O)[C@@]2(c3cc(C#CCNC(N)=O)ccc31)[C@H](C(=O)N1CCN(c3ncccn3)CC1)[C@H]1C(=O)O[C@H](c3ccccc3)[C@H](c3ccccc3)N1[C@@H]2c1ccc(OCCO)cc1 | 0.193
12 | COCCOC(=O)N1C(=O)[C@@]2(c3cc(C#CCNC(N)=O)ccc31)[C@H](C(=O)Nc1nc3ccccc3s1)[C@H]1C(=O)O[C@H](c3ccccc3)[C@H](c3ccccc3)N1[C@@H]2c1ccc(OCCO)cc1 | 0.382
13 | CC(C)C(O)C1C=CC2C(=O)N(c3ccccc3)C(=O)C2N1Nc1ccc([N+](=O)[O-])cc1 (stereo not drawn) | 0.719
14 | CCOC(=O)C[C@H]1[C@H](OC(=O)c2ccccc2-c2ccccc2)[C@@H](NC(=O)CC(C)C)c2cc(OCCCO)ccc2N1C(=O)Cc1ccc(OC)cc1 | -0.132
15 | C=C(CCCC)/C(=C/C[C@H](OC(C)=O)c1ccccc1OCCO)c1cc(C(=O)OC)ccc1OC | 0.767
16 | C=CCC(OC(C)=O)[C@@H]1[C@@H](N(Cc2ccc(-c3ccccc3)cc2)C(=O)Cc2ccc(OC)cc2)c2cc(OCCCO)ccc2N1C(=O)Cc1ccc2ccccc2c1 (stereo partly drawn) | 0.064
17 | COc1ccc(CCNC(=O)[C@@]2(Sc3ccc(C)cc3)CC(=O)N(C3Cc4ccccc4C3)[C@@H]2c2ccc(CO)cc2I)cc1 | 0.729
18 | COC(=O)[C@@]1(Cc2ccccc2)N=C(c2ccc(OCCCO)cc2)O[C@H]1c1ccccc1 | 0.624
19 | COCCOC(=O)N1C(=O)[C@@]2(c3cc(C#CCC(C(=O)OC)C(=O)OC)ccc31)[C@H](c1ccccc1OCCO)N1[C@H](c3ccccc3)[C@H](c3ccccc3)OC(=O)[C@H]1[C@@H]2C(=O)N1CCN(c2ncccn2)CC1 | 0.499
20 | C=C(CCCC)/C(=C/C[C@@H](OC(=O)c1ccncc1)c1ccc(OCCO)cc1)c1cc(C(=O)OC)ccc1OC | 0.554
21 | CCCCN1CC=CC23O[C@@H]4C=CCCOC(=O)C4[C@H]2C(=O)N(CCCCCCO)[C@@H]3C1=O (stereo partly drawn) | 0.876
22 | CN(C)CCCC[C@@H]1NC(=O)[C@H]2C[C@@H](C(=O)NCCCCCCN)[C@@H](c3ccc(O)cc3)N2C1=O | 0.35
23 | COc1ccc(-c2cc3c(c(-c4ccc(Oc5ccccc5)cc4)n2)[Si](C(C)C)(C(C)C)OC3)cn1 | -0.163
